Results reported in PubChem BioAssay (Tox21).
Several values for one entry are separate records, joined by “and”; a condition that tells them apart may be missing. Identical values can stand only once. Inconclusive results are not listed. The source holds several records for some structures; these can differ, active in one and inactive in another. Activity calls are given as the source filed them. Unless noted, the call rests on the fitted dose curve; in most records, active means well fitted curve in the direction sought with a large enough effect in the repeat runs; inconclusive means weak or mixed curves; inactive means no such curve, though single readings can be large; an effect the other way counts as inactive or inconclusive.

Assays:
[1] = qHTS assay for small molecule agonists of the p53 signaling pathway (AID 651631; calls by dose curve; further: nearly all actives have a fitted effect of over 15% in size; further: potency means the concentration at half of the fitted maximal effect)
Outline: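 Readout was fluorescence from the LiveBLAzer FRET substrate, applied for 2 h at room temperature after 16 h compound exposure at 37 °C. Cells were the p53RE-bla HCT-116 line, with beta-lactamase driven by p53 response elements.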

[2] = qHTS assay for small molecules that induce genotoxicity in human embryonic kidney cells expressing luciferase-tagged ATAD5 (AID 651632); further: nearly all actives have a fitted effect of over 15% in size; further: potency means the concentration at half of the fitted maximal effect
Outline: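 Quantitative HTS in HEK293T expressing luciferase-tagged ATAD5, whose levels rise upon DNA damage. Exposure ran 16 hr at 37C and 5% CO2, with luminescence read 30 min after Amplite addition at room temperature.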

[3] = qHTS assay for small molecule agonists of the p53 signaling pathway - cell viability (AID 651633; calls by dose curve; further: nearly all actives have a fitted effect of over 30% in size; further: potency means the concentration at half of the fitted maximal effect)
Outline: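 p53RE-bla cells, seeded at 4,000 per well and rested 5 h at 37 C/5% CO2, received compounds in DMSO for 16 h at 37 C. CellTiter-Glo was then added, and luminescence was read after 30 min at room temperature to gauge cytotoxicity.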

[4] = qHTS assay for small molecules that induce genotoxicity in human embryonic kidney cells expressing luciferase-tagged ATAD5 - cell viability (AID 651634; calls by dose curve; further: nearly all actives have a fitted effect of over 25% in size; further: potency means the concentration at half of the fitted maximal effect)
Outline: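 After 15.5 hr incubation with compound at 37C, 5% CO2, HEK293T ATAD5-luciferase cells received CellTiter-Fluor reagent; fluorescence intensity was quantified following 30 min at 37C.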

[5] = qHTS assay for small molecule disruptors of the mitochondrial membrane potential - cell viability (AID 720634; calls by dose curve; further: nearly all actives have a fitted effect of over 20% in size; further: potency means the concentration at half of the fitted maximal effect)
Outline: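 ATP-based luminescent viability readout (CellTiter-Glo, 30 min, room temperature) in HepG2 cells multiplexed with the m-MPI membrane potential dye; compound exposure lasted 1 hr at 37 C.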

[6] = qHTS assay for small molecule disruptors of the mitochondrial membrane potential (AID 720635); further: potency means the concentration at half of the fitted maximal effect
Outline: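 HepG2 cells (2,000/well) attached overnight at 37C, then took compound for 1 hr at 37C, 5% CO2. Mito-MPS dye was added for 30 min; fluorescence was read at 490/535 nm (monomers) and 540/590 nm (aggregates).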

[7] = qHTS assay to test for compound auto fluorescence at 590 nm (red) in HepG2 cells (AID 720674)
Outline: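 Rose Bengal sodium served as the red fluorophore standard. HepG2 monolayers (overnight attachment, MEM with 10% FBS) were exposed to test compounds for 1 hr at 37 C and read at Ex 540/Em 590 nm.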

[8] = qHTS assay to test for compound auto fluorescence at 590 nm (red) in HEK293 cells (AID 720679)
Outline: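 Red channel, Ex/Em 540/590nm; signal expressed as equivalency to Rose Bengal sodium. HEK293, 2,000 cells/well, 10% dialyzed FBS; 23 nL compound pinned after 4-5 hr attachment; overnight 37C/5% CO2 before reading.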

[9] = qHTS assay to test for compound auto fluorescence at 535 nm (green) in HepG2 cells (AID 720675)
[10] = qHTS assay to test for compound auto fluorescence at 460 nm (blue) in HEK293 cells (AID 720678)
Outline: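 Blue read-out at excitation 405 nm and emission 460 nm follows overnight compound exposure of HEK293 cells at 37C in 5% CO2. Activity is given as auto fluorescence equivalency to triamterene.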

Measured: Potency

COC(=O)Nc1nc2ccc(Sc3ccccc3)cc2[nH]1
active: [1] 114 nM and 68.6 nM | [2] 4.03 µM and 12.2 µM | [6] 4.33 µM
inactive: [3] | [4] | [5] | [7] | [8]

COCC(C)O (stereo not given)
inactive: [1] | [2] | [3] | [4] | [5] | [7] | [9] | [8]

CC1(C)CC(N=C=O)CC(C)(CN=C=O)C1 (stereo not given)
inactive: [1] | [2] | [3] | [4] | [5] | [7] | [8]

NS(=O)(=O)c1cc2c(cc1Cl)NC=NS2(=O)=O
inactive: [1] | [2] | [3] | [4] | [5] | [6] | [7] | [8]

C=C(C)C(=O)OCCCCCCCCCCCC
inactive: [1] | [2] | [3] | [4] | [5] | [7] | [9] | [10] | [8]

O=[N+]([O-])c1cccc(Cl)c1
inactive: [1] | [2] | [3] | [4] | [5] | [6] | [7] | [10] | [8]

Clc1ccc(Cl)c(Cl)c1Cl
inactive: [1] | [2] | [3] | [4] | [7] | [9] | [10] | [8]

Cn1c([N+](=O)[O-])cnc1COC(N)=O
inactive: [1] | [2] | [3] | [4] | [5] | [6] | [7] | [10] | [8]

O=c1c(-c2ccc(O)cc2)coc2cc(O)ccc12
inactive: [1] | [3] | [4] | [7] | [8]
active: [2] 30.3 µM | [6] 19.1 µM

CCOC(=O)/C=C\C(=O)OCC
inactive: [1] | [2] | [3] | [4] | [5] | [6] | [7] | [10] | [8]

COCC(=O)O
inactive: [1] | [2] | [3] | [4] | [5] | [6] | [7] | [10] | [8]

O=C(O)c1cc(-c2ccccc2)nc2ccccc12
inactive: [1] | [2] | [3] | [4] | [5] | [7] | [9] | [8]

Cc1cc(Cc2ccc(N)c(C)c2)ccc1N
inactive: [1] | [2] | [3] | [4] | [7] | [10] | [8]

C[C@@H](O)[C@H]1C(=O)N2C(C(=O)O)=C(S[C@@H]3CN[C@H](C(=O)N(C)C)C3)[C@H](C)[C@H]12
inactive: [1] | [2] | [3] | [4] | [5] | [7] | [9] | [10] | [8]

CS(=O)(=O)c1ccc([C@@H](O)[C@@H](CO)NC(=O)C(Cl)Cl)cc1
inactive: [1] | [2] | [3] | [4] | [5] | [6] | [7] | [8]

C=C(C#N)C(=O)OCC
inactive: [1] | [2] | [3] | [4] | [5] | [7] | [9] | [10] | [8]

Clc1cc(Cl)c(Cl)cc1Cl
inactive: [1] | [2] | [3] | [4] | [5] | [6] | [7] | [10] | [8]

C/C=C(C)/C=C/C=C(C)C
inactive: [1] | [2] | [3] | [4] | [5] | [7] | [10] | [8]

CCC(=O)O
inactive: [1] | [2] | [3] | [4] | [7] | [9] | [10] | [8]

Cc1cc(O)c2c(c1)C(=O)c1cc(O)cc(O)c1C2=O
inactive: [2] | [7] | [10] | [8]
active: [1] 10.6 µM | [4] 23.8 µM and 54.5 µM | [5] 15 µM | [6] 1.68 µM and 545 nM
inactive and 61.1 µM (active): [3]

O=S(=O)(O)CCS
inactive: [1] | [2] | [3] | [4] | [5] | [6] | [7] | [8]

O=S(=O)(O)c1cc(S(=O)(=O)O)c2c(N=Nc3ccccc3)c(O)ccc2c1
inactive: [1] | [2] | [3] | [5] | [7] | [10] | [8]
active: [4] 48.8 µM and 61.1 µM

Cc1cc(=O)[nH]c(C(C)C)n1
inactive: [1] | [2] | [3] | [4] | [5] | [6] | [7] | [10] | [8]

CC1=C(CC(=O)O)c2cc(F)ccc2/C1=C\c1ccc(S(C)=O)cc1 (stereo not given)
inactive: [1] | [2] | [3] | [4] | [5] | [7] | [9] | [10] | [8]

c1ccc2ccccc2c1
inactive: [1] | [2] | [3] | [4] | [5] | [6] | [7] | [8]

CCCCCCCCCCCCN
inactive and 27.3 µM (active): [3]
inactive: [1] | [2] | [5] | [7] | [9] | [10] | [8]

COC(=O)c1ccc(C(=O)OC)cc1
inactive: [1] | [2] | [3] | [4] | [5] | [6] | [7] | [8]

CCCCC/C=C\C/C=C\CCCCCCCC(=O)OC
inactive: [1] | [2] | [3] | [4] | [5] | [7] | [9] | [10] | [8]

Cc1ccc(C)c(C)c1
inactive: [1] | [2] | [3] | [4] | [5] | [6] | [7] | [10] | [8]

Oc1c(Cl)cc(Cl)c(Cl)c1Cl
inactive: [2] | [7] | [10] | [8]
active: [1] 16.9 µM | [6] 11.9 µM and 19.3 µM
inactive and 61.1 µM (active): [3]

O=C1O[C@H](CO)[C@@H](O)[C@H](O)[C@H]1O
inactive: [1] | [2] | [3] | [4] | [5] | [6] | [7] | [10] | [8]

O=C1CCCCC1
inactive: [2] | [3] | [4] | [5] | [6] | [7] | [8]

NC(=O)NNc1ccccc1
inactive: [1] | [3] | [4] | [5] | [6] | [7] | [8]

CCOC(=O)C1OC1c1ccccc1 (stereo not given)
inactive: [3] | [4] | [5] | [6] | [7] | [10] | [8]

OC1CCCC1
inactive: [2] | [3] | [4] | [5] | [6] | [7] | [9] | [8]

O=C(O)c1ccc([N+](=O)[O-])cc1
inactive: [1] | [3] | [4] | [5] | [6] | [7] | [8]

CC1=C(/C=C/C(C)=C/C=C/C(C)=C/CO)C(C)(C)CCC1
inactive: [2] | [3] | [4] | [5] | [7] | [10] | [8]

CCCCCCCCCCCCOCC1CO1 (stereo not given)
inactive: [2] | [3] | [4] | [5] | [6] | [7] | [10] | [8]

Oc1ccc2ccccc2c1N=Nc1ccccc1
active: [4] 30.6 µM and 48.6 µM | [5] 27.3 µM | [6] 3.06 µM and 6.11 µM
inactive: [2] | [3] | [7] | [10] | [8]

CS(=O)(=O)Nc1ccc([N+](=O)[O-])cc1Oc1ccccc1
inactive: [1] | [3] | [7] | [9] | [8]

O=C1N=C(O)CN1/N=C/c1ccc(-c2ccc([N+](=O)[O-])cc2)o1
active: [6] 3.35 µM and 2.43 µM
inactive: [3] | [4] | [5] | [7] | [9] | [10] | [8]

Cc1ccc(C(=O)O)o1
inactive: [2] | [3] | [4] | [5] | [6] | [7] | [9] | [10] | [8]

CC(=O)[C@@]1(O)CC[C@H]2[C@@H]3CCC4=CC(=O)CC[C@]4(C)[C@H]3CC[C@@]21C
inactive: [2] | [4] | [5] | [6] | [7] | [9] | [8]

CC(C)NCC(O)COc1cccc2ccccc12 (stereo not given)
inactive: [1] | [3] | [4] | [5] | [7] | [9] | [8]

CC1COc2ccccc2N1C(=O)C(Cl)Cl (stereo not given)
inactive: [3] | [4] | [5] | [7] | [9] | [10] | [8]

Cc1cc(O)cc(C)c1Cl
inactive: [2] | [3] | [4] | [5] | [7] | [9] | [10] | [8]
active: [6] 21.1 µM and 21.7 µM

CCCCOCCOCCOC(=O)CCCCC(=O)OCCOCCOCCCC
inactive: [2] | [3] | [4] | [5] | [6] | [7] | [9] | [10] | [8]

CC(C)n1c(/C=C/[C@@H](O)C[C@@H](O)CC(=O)O)c(-c2ccc(F)cc2)c2ccccc21
inactive: [3] | [5] | [7] | [9] | [10] | [8]
active: [6] 26.6 µM

C=C1CC[C@H](O)CC1=C/C=C1\CCC[C@]2(C)[C@@H]([C@H](C)/C=C/[C@H](C)C(C)C)CC[C@@H]12
inactive: [2] | [4] | [5] | [7] | [9] | [10] | [8]
inactive and 60.6 µM (active): [6]
active: [3] 54 µM and 68.6 µM

O=[N+]([O-])c1cc(N(CCO)CCO)ccc1NCCO
inactive: [1] | [3] | [5] | [7] | [9] | [10] | [8]

CC1CC(OC(=O)c2ccccc2O)CC(C)(C)C1 (stereo not given)
inactive: [1] | [3] | [4] | [5] | [7] | [9] | [8]
active: [6] 27 µM

CC(C)(N=C=O)c1cccc(C(C)(C)N=C=O)c1
inactive: [2] | [3] | [4] | [5] | [7] | [9] | [10] | [8]

CC(C)(C)C(=O)C1C(=O)c2ccccc2C1=O
inactive: [2] | [3] | [5] | [7] | [9] | [8]
active: [4] 17.1 µM and 7.7 µM | [6] 10.8 µM and 6.11 µM

CCCCC(CC)COC(C)=O (stereo not given)
inactive: [2] | [4] | [5] | [6] | [7] | [8]

ClC1=C(Cl)C(Cl)(Cl)C(Cl)=C1Cl
active: [3] 13.8 µM | [4] 6.9 µM and 15.4 µM | [6] 61.1 µM
inactive: [2] | [5] | [7] | [9] | [10] | [8]
